This note sets out measurements from PubChem BioAssay (Tox21).

Assay [1] can be described thus: Nuclear factor erythroid 2-related factor 2/antioxidant responsive element (Nrf2/ARE) small molecule agonists: qHTS cell viability counter screen in human keratinocytes (AID 1919968; active means well fitted curve in the direction sought with a large enough effect in the repeat runs; an effect the other way counts as inactive or inconclusive; further: nearly all actives have a fitted effect of over 55% in size; further: potency means the concentration at half of the fitted maximal effect). In outline: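 In human HaCaT keratinocytes stably expressing an ARE-driven luciferase, compound exposure lasted 23 h at 37 C under 5% CO2. Viable cells are quantified with a protease-based fluorogenic reagent (CellTiter-Fluor) read 1 h after addition.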

A short description of assay [2]: Nuclear factor erythroid 2-related factor 2/antioxidant responsive element (Nrf2/ARE) small molecule agonists: luciferase reporter gene qHTS assay in human keratinocytes (AID 1919969). Further: nearly all actives have a fitted effect of over 35% in size.
The target of assay [3] is Gonadotropin-releasing hormone receptor (Homo sapiens) (UniProt P30968). Description: Human gonadotropin-releasing hormone receptor (GnRHR) small molecule agonists, calcium flux assay in GnRHR-HEK293 cells (AID 1920063). Further: nearly all actives have a fitted effect of over 35% in size. In short, it runs like this: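 Intracellular calcium rise is the read-out: engineered human GnRHR HEK293 cells, dye-loaded, are exposed to DMSO-dissolved compounds and fluorescence at Ex/Em 480/540 is tracked for 3 min.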

The target of assay [4] is KiSS-1 receptor (Homo sapiens) (UniProt Q969F8). Put plainly: Human kisspeptin (KISS1R) small molecule agonists, calcium flux assay in KISS1R-HEK293 cells (AID 1920064; active means well fitted curve in the direction sought with a large enough effect in the repeat runs; an effect the other way counts as inactive or inconclusive). In outline:
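Concentration-response testing used 15 concentrations in triplicate on human KISS1R-expressing HEK293 cells. Calcium-dependent fluorescence (Ex/Em 480/540) was followed kinetically for 3 min after compound transfer.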

Assay [5] is described as follows: G protein-coupled receptor (GPCR) small molecule agonists, calcium flux assay: HEK293 wild type cell line counter screen (AID 1920065). In short, it runs like this:
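Fluorescence intensity signals activation. After overnight (18 h) culture and a 1 h calcium dye load at 37 C, compounds are added by pin tool and the plate read at 480/540 nm for 3 min in 1 s steps.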

Assay [6] is described as follows: p53 small molecule agonists, cell-based qHTS assay with human liver microsomes (AID 1963577).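 Further: p53 response element beta-lactamase reporter cells with liver microsomes plus NADPH.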 In short, it runs like this: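 HLM-supplemented p53RE-bla reporter assay: 16 h compound exposure at 37 C, microsomes and NADPH each 0.5 mg/mL final, read by fluorescence intensity.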
Assay [7] is described as follows: p53 small molecule agonists, cell-based qHTS assay with rat liver microsomes (AID 1963578). In short, it runs like this: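 Quantitative HTS of the Tox21 10K library: p53RE-bla cells, rat liver microsomes plus NADPH at 0.5 mg/mL final each, 16 h at 37 C, beta-lactamase fluorescence detection.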
A short description of assay [8]: p53 small molecule agonists, cell-based qHTS assay with human liver microsomes: qHTS cell viability counter screen (AID 1963579). Further: nearly all actives have a fitted effect of over 45% in size. In short, it runs like this: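 Viability of p53RE-bla cells is measured as CellTiter-Glo luminescence following a 16 h, 37 C incubation with compound, liver microsomes from human donors and NADPH.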
A short description of assay [9]: p53 small molecule agonists, cell-based qHTS assay with rat liver microsomes: qHTS cell viability counter screen (AID 1963580). Further: nearly all actives have a fitted effect of over 45% in size. In outline: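 After the beta-lactamase ratio was read, CellTiter-Glo was added to the same wells and luminescence measured at 30 min; cells had been treated 16 h at 37 C with compounds, rat liver microsomes and NADPH (0.5 mg/mL final each).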

Assay [10] concerns the target 5-hydroxytryptamine receptor 2A (Homo sapiens) (UniProt P28223). Description: 5-hydroxytryptamine receptor 2A (HTR2A) small molecule antagonists, cell-based qHTS assay (AID 1963586). Further: nearly all actives have a fitted effect of over 45% in size. Further: potency means the concentration at half of the fitted maximal effect. In outline:
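CHO cells stably expressing human HTR2A were plated for 18 h at 37 C, then loaded with calcium dye for 1 h. Compounds were preincubated 5 min at room temperature before DOI (4 nM solution) was added. Kinetic fluorescence was read for 3 min.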

The target is the same in assay [11]. Put plainly: 5-hydroxytryptamine receptor 2A (HTR2A) small molecule agonists, cell-based qHTS assay (AID 1963587). Further: nearly all actives have a fitted effect of over 30% in size. In short, it runs like this: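 CHO cells stably expressing human HTR2A, plated 18 h, loaded with calcium dye 1 h at 37 C. Agonist mode: compounds added and intracellular calcium fluorescence recorded kinetically for 2 min at 1 sec intervals.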
The target of assay [12] is Muscarinic acetylcholine receptor M1 (Homo sapiens) (UniProt P11229). Put plainly: Cholinergic receptor muscarinic 1 (CHRM1) small molecule agonists, cell-based qHTS assay (AID 1963589). Further: nearly all actives have a fitted effect of over 35% in size. In outline: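 Fluorescent calcium dye reports M1 activation in stably transfected CHO cells. Compounds, 15 concentrations, added after 1 h dye loading at 37 C; kinetic reading at 1 sec intervals.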

Assay [13] has as its target Beta-2 adrenergic receptor (Homo sapiens) (UniProt P07550). Description: Adrenergic beta2 receptor (ADRB2) small molecule antagonists, cell-based qHTS assay (AID 1963592). Further: nearly all actives have a fitted effect of over 50% in size. Further: potency means the concentration at half of the fitted maximal effect. In short, it runs like this: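 Assay format: CHO-ADRB2 cells, 18-20hr seeding at 37C/5% CO2, then compound plus 1nM isoproterenol agonist mix for 0.5hr RT. Homogeneous time-resolved fluorescence cAMP detection after 1hr, expressed as 665/615 nm ratio.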

Assay [14] addresses D(2) dopamine receptor (Homo sapiens) (UniProt P14416). Description: Dopamine D2 receptor (DRD2) small molecule agonists, cell-based qHTS assay (AID 1963594). Further: nearly all actives have a fitted effect of over 35% in size. In outline: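 HEK293 cells stably expressing human DRD2, pre-treated with PDE inhibitor Ro20-1724 (0.1 mM final) and compound 10 min at room temperature, then stimulated with NKH477 (200nM […]) for 30 min. cAMP read by HTRF (665/620 nm).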

Assay [15] has the same target. Description: Dopamine D2 receptor (DRD2) small molecule antagonists, cell-based qHTS assay (AID 1963595; active means well fitted inhibition curve with a large enough effect in the signal ratio in the repeat runs, with a control signal flat; the % refers to the signal ratio; further: potency means the concentration at half of the fitted maximal effect). In outline:
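HEK293 cells stably expressing DRD2, preincubated with 0.1 mM Ro20-1724 and compounds 10 min, were stimulated with 200 nM NKH477 plus 12 nM quinpirole for 30 min at room temperature; cAMP measured by HTRF (665/620 nm).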

Assay [16] can be described thus: p53 small molecule agonists, cell-based qHTS assay: qHTS cell viability counter screen (AID 1963581). Further: nearly all actives have a fitted effect of over 45% in size. In outline: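 Luminescence from CellTiter-Glo, reflecting ATP content, serves as the cytotoxicity measure; it is taken after the 2 h reporter substrate step in HCT-116 p53RE-bla cells dosed for 16 h at 37 C.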
Assay [17] is described as follows: p53 small molecule agonists, cell-based qHTS assay (AID 1963582; active means well fitted activation curve with a large enough effect in the signal ratio in the repeat runs, not every such curve was filed as active; the % refers to the signal ratio). In outline:
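After plating, p53RE-bla cells sat 5 h in the incubator; compounds or DMSO vehicle were pinned in; a 16 h incubation at 37 C followed; FRET substrate was added and, 2 h later at RT, fluorescence was measured.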

In assay [18] the target is Muscarinic acetylcholine receptor M1 (Homo sapiens) (UniProt P11229). Description: Cholinergic receptor muscarinic 1 (CHRM1) small molecule antagonists, cell-based qHTS assay (AID 1963588). Further: nearly all actives have a fitted effect of over 40% in size. In short, it runs like this: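 Compounds were tested at 15 concentrations in three independent runs. Dye-loaded CHRM1-CHO cells were exposed 5 min at room temperature before stimulation by acetylcholine added at 50nM. Intracellular calcium was read kinetically on FDSS for 3 min.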

Assay [19] in a line: cAMP Responsive Elements (CRE) small molecule agonists, cell-based qHTS assay (AID 1963590). In outline:
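Compound exposure lasted 3 h at 37 C/5% CO2 in CRE-bla HEK 293T cells grown in assay medium with 10% dialyzed FBS and 25 mM HEPES. Reporter signal came from LiveBLAzer B/G FRET substrate, 2 h, room temperature.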

The nature of assay [20]: cAMP Responsive Elements (CRE) small molecule antagonists, cell-based qHTS assay (AID 1963591; active means well fitted inhibition curve with a large enough effect in the signal ratio in the repeat runs, not every such curve was filed as active; the % refers to the signal ratio). In short, it runs like this: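 Stimulation used NKH477 at a final 0.25 uM for 3 h in compound-treated CRE-bla HEK293T cells, seeded 18 h beforehand. Reporter activity was measured with LiveBLAzer B/G FRET substrate after 2 h at room temperature.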

Values without a mark were called inactive. Inconclusive results are not listed. Calls of active or inactive are those of the source. Unless noted, the call rests on the fitted dose curve.

Chain of KiSS-1 receptor (Homo sapiens) (Q969F8 whole entry, looked up): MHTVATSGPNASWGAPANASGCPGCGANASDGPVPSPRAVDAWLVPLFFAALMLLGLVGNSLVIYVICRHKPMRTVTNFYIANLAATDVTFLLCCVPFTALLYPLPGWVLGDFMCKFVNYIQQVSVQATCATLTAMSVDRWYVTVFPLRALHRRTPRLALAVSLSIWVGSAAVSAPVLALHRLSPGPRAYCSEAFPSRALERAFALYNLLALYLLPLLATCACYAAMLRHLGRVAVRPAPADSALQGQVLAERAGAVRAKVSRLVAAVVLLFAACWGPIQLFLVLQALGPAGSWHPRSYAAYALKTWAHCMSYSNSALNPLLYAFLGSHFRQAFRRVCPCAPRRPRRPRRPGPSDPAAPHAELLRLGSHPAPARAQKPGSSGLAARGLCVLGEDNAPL
Chain of D(2) dopamine receptor (Homo sapiens) (P14416 whole entry, looked up): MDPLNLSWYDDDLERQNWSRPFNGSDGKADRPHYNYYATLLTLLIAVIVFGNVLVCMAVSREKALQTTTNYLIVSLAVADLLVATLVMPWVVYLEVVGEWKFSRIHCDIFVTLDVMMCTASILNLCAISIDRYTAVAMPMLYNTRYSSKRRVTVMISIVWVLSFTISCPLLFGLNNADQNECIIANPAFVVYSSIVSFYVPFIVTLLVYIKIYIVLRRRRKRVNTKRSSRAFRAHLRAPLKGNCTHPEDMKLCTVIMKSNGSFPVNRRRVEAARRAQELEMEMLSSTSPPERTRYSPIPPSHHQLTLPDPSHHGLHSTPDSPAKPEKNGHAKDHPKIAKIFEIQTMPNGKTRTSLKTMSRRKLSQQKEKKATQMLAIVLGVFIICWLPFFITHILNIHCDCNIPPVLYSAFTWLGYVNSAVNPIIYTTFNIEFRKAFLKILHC
Chain of Beta-2 adrenergic receptor (Homo sapiens) (P07550 whole entry, looked up): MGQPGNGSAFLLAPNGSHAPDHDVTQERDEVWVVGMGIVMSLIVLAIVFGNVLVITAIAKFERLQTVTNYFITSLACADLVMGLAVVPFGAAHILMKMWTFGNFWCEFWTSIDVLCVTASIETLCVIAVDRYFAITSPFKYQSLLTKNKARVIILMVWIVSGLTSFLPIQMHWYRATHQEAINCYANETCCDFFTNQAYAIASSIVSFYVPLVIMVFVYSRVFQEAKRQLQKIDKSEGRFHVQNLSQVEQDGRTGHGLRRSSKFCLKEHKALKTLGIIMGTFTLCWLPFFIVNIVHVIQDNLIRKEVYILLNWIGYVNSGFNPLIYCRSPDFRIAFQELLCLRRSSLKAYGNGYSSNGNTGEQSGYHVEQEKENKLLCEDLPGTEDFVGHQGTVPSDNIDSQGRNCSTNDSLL
Chain of 5-hydroxytryptamine receptor 2A (Homo sapiens) (P28223 whole entry, looked up): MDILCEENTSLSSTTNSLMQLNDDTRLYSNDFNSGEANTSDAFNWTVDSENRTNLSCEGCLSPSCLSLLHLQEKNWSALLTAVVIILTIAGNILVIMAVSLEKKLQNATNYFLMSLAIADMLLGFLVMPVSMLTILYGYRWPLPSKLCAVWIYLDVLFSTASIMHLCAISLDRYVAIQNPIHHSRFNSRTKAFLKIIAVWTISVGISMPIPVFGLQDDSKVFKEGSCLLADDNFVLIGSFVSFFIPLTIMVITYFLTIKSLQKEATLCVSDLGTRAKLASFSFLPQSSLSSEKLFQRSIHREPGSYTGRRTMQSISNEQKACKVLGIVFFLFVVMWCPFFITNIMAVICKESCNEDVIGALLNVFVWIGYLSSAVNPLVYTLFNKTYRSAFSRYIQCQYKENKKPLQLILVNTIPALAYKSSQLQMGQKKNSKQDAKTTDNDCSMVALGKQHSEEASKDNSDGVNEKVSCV
Chain of Gonadotropin-releasing hormone receptor (Homo sapiens) (P30968 whole entry, looked up): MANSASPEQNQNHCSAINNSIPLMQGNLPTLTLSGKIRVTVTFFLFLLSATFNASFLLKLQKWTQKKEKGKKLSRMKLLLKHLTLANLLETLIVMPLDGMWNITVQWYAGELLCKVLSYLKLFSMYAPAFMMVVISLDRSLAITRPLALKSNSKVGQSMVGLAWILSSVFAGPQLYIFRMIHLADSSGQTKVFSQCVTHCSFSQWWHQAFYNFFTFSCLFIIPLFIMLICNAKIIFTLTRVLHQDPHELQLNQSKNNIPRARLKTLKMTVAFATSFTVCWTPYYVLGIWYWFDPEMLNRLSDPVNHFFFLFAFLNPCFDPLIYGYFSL
Chain of Muscarinic acetylcholine receptor M1 (Homo sapiens) (P11229 whole entry, looked up): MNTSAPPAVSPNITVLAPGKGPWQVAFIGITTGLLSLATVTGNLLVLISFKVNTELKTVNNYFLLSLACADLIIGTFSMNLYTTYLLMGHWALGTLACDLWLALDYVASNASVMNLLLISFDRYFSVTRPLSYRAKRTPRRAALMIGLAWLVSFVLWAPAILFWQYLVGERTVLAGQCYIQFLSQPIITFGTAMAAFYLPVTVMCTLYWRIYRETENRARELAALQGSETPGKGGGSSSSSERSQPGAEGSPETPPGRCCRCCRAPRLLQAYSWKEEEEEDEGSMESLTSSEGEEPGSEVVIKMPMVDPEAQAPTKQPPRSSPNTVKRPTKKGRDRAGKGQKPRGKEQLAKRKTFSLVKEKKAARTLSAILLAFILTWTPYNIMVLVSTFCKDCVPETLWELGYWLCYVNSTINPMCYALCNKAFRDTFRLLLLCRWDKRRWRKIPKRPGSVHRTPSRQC

As to `O=C1NCN(c2ccccc2)C12CCN(CCCC(c1ccc(F)cc1)c1ccc(F)cc1)CC2`, the Potency was 29800 nM (active) in assay [1], 51.6 nM (active) in [10], 23700 nM (active) in assay [13] and 33.5 nM (active) in assay [15]. Besides, the Potency entry in assay [2], in [3], in [6], in assay [7], in assay [8] and in [9] was “inactive” throughout. Besides, the Potency entry in assay [11], in assay [12] and in assay [14] was “inactive” each time. Moreover, the result in assay [4] and in assay [5] was inactive.
Turning to `CCCCCCCCCCOS(=O)(=O)O`, the Potency entry in assay [1], in assay [2], in assay [3], in [6], in assay [7] and in [8] was “inactive” each time. The Potency result in assay [16], in [17], in [10], in assay [11], in assay [18] and in [12] was “inactive” in each case. For the same molecule, the Potency result in assay [19], in assay [20], in [13] and in [14] was “inactive” each time. Moreover, the result in [4] and in assay [5] was inactive.
As for `CCOC(=O)c1ccc(NC(=O)CN2CCCCC2)cc1`, the Potency result in assay [1], in assay [2], in assay [3], in assay [6], in assay [7] and in assay [8] was “inactive” each time. Moreover, the Potency entry in assay [9], in assay [10], in assay [11], in assay [18], in assay [12] and in assay [19] was “inactive” each time. Moreover, the Potency result in [20], in assay [13], in assay [14] and in assay [15] was “inactive” in each case. The outcome in assay [4] and in assay [5] was inactive.
Take `NC(=O)c1ccccc1[N+](=O)[O-]`: the Potency result in [1], in assay [2], in assay [3], in assay [6], in [7] and in [8] was “inactive” each time. In addition, the Potency result in [9], in assay [10], in assay [11], in [18], in [12] and in assay [19] was “inactive” in each case. The Potency entry in assay [13], in assay [14] and in assay [15] was “inactive” each time. Further, the result in [4] and in assay [5] was inactive.
As for `O=C1CC2(CCCC2)CC(=O)N1CCNCC1COc2ccccc2O1` (stereo unspecified), the Potency entry in assay [1], in assay [2], in assay [3], in [6], in assay [7] and in [8] was “inactive” throughout. In addition, the Potency entry in assay [9], in assay [18], in assay [12] and in [13] was “inactive” throughout. For the same molecule, the result in [4] and in assay [5] was inactive. Besides, the Potency in [15] was 750 nM (active).
With `CCN(CC)C(C)CN1c2ccccc2Sc2ccccc21` (stereo unspecified), the Potency entry in [1], in assay [2], in assay [3], in assay [6], in assay [7] and in [8] was “inactive” each time. For the same molecule, the Potency result in [9], in [17], in assay [11], in assay [12], in assay [19] and in assay [20] was “inactive” each time. Moreover, the Potency result in assay [13], in assay [14] and in assay [15] was “inactive” in each case. The result in assay [4] and in assay [5] was inactive.
As to `CCCCC1=NC2(CCCC2)C(=O)N1Cc1ccc(-c2ccccc2-c2nn[nH]n2)cc1`, the Potency result in assay [1], in assay [2], in assay [3], in assay [6], in assay [7] and in [8] was “inactive” throughout. Further, the Potency entry in assay [9], in [13], in [14] and in assay [15] was “inactive” each time. Also, the result in assay [4] and in assay [5] was inactive.
For `COc1ccc(C2C(=O)c3ccccc3C2=O)cc1`, the Potency result in assay [1], in assay [2], in assay [3], in [6], in assay [7] and in assay [8] was “inactive” in each case. Also, the Potency entry in assay [9], in [19], in assay [20], in [13], in assay [14] and in assay [15] was “inactive” in each case. Besides, the result in assay [4] and in [5] was inactive.
As to `CN1CCN(CCCN2c3ccccc3Sc3ccc(C(F)(F)F)cc32)CC1`, the Potency in [1] was 29800 nM (active); in [15], 29.8 nM (active). For the same molecule, the Potency entry in assay [2], in [3], in assay [6], in assay [7], in [8] and in assay [9] was “inactive” each time. In addition, the Potency entry in assay [13] and in [14] was “inactive” throughout. For the same molecule, the outcome in assay [4] and in [5] was inactive.
